This passage reports outcome, Potency and activation results from PubChem BioAssay (NCATS).

A number with no mark means an inactive call. Inconclusive results are not listed. The source made the active and inactive calls. Unless noted, the call rests on the fitted dose curve; in most records, active means well fitted curve in the direction sought with a large enough effect; inconclusive means small, poorly fitted or top-dose-only effect, or another doubt; inactive means no such curve, though single readings can be large; an effect the other way counts as inactive or inconclusive.

Experiment [1] in a line: Validation of Assay for Modulators of Lamin A Splicing (AID 1459; active means well fitted curve in the direction sought with a large enough effect in the signal ratio; the % refers to the signal ratio;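 further: cells exposed to compound for two days before reading; 0% is about no effect; ratio rise marks activators and ratio drop marks inhibitors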). Put shortly:
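Splicing correction read as GFP (500-530 nm) over DsRed2 (575-640 nm) object intensity after 48 h compound exposure of reporter HeLa S3 clones (600 cells/well, 2% FBS medium); ancitabine and cycloheximide titrations, 0.5% DMSO as vehicle.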

In experiment [2] the target is DNA repair nuclease/redox regulator APEX1 (Homo sapiens) (UniProt P27695). Kind of experiment: qHTS Validation Assay for Inhibitors of the Human Apurinic/apyrimidinic Endonuclease 1 (APE1) (AID 1705;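 further: TAMRA fluorescence gain over two minutes as APE1 cuts a quenched THF abasic duplex; series mostly up to about 57 µM; on the % scale 0 is the no-effect control and ±100 the full control effect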). Put shortly:
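Activity read as rising fluorescence (598 nm emission, 525 nm excitation) from incision of a TAMRA/BHQ-2 duplex carrying a THF abasic site (50 nM). Compound and enzyme sat 15 min at RT before substrate start; signal change between first and third 60-s reads.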

The target of experiment [3] is ATP-dependent DNA helicase Q1 (Homo sapiens) (UniProt P46063). Nature of the experiment: qHTS Validation Assay for Inhibitors of RecQ-Like Dna Helicase 1 (RECQ1) (AID 2353).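 Further: plate controls were DMSO vehicle for no effect and enzyme-free control for full effect.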 Put shortly: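 RECQ1T1 50 nM; forked duplex (20 bp + 30-nt ss tails) 200 nM, ATP 2 mM final; pH 8.0, 2 mM MgCl2, 2.5 ug/ml poly(dI-dC); 15 min compound preincubation; discontinuous kinetic read over 2 h at RT.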
(qHTS replaces the single test concentration by a dilution series.)

Experiment [4] in a line: Quantitative high throughput screen for delayed death inhibitors of the malarial parasite plastid, 96 hour incubation (AID 488745). Further: nearly all actives have a fitted effect of over 70% in size. Further: potency means the concentration at half of the fitted maximal effect. The essentials: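 Readout is firefly luciferase luminescence from an integrated reporter in P. falciparum; lower signal marks inhibited growth. Cultures at 2% hematocrit and 0.1% parasitemia were treated with compound across two generations (96 h, 37 C, 5% CO2).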

A short description of experiment [5]: Quantitative high throughput screen for delayed death inhibitors of the malarial parasite plastid, 48 hour incubation (AID 488752). Further: nearly all actives have a fitted effect of over 65% in size. Further: potency means the concentration at half of the fitted maximal effect. Put shortly:
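First, compound was pinned into RPMI 1640 medium containing 0.5% Albumax. Next, reporter-parasite-infected erythrocytes were added to 2% hematocrit and 0.1% parasitemia. After 48 h at 37 C under 5% CO2, luciferase detection reagent was added and luminescence read.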

Experiment [6] has as its target Thyrotropin receptor (Homo sapiens) (UniProt P16473). Kind of experiment: qHTS Assay for Antagonists of the Thyroid Stimulating Hormone Receptor (AID 488980). Further: series mostly up to about 58 µM; 0% is about no effect. Put shortly: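 Inhibition of cAMP raised by EC80 TSH (4 nM final) was read by HTRF, with lysate cAMP competing against cAMP-d2 for cryptate antibody after 30 min at room temperature. The cells were transfected HEK293 held in phosphodiesterase inhibitor RO 20-1724 at 70 uM.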

Experiment [7] addresses Thyrotropin-releasing hormone receptor (Homo sapiens) (UniProt P34981). Kind of experiment: qHTS for Small Molecule Agonists and Allosteric Enhancers of Human TRH Receptor: Validation Screen for Agonists (AID 493127;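 active means calcium activation more than 3 SD above the typical response in the agonist read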;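 further: intracellular calcium rise by fluo-8 fluorescence before TRH EC20 addition; 0% is about no effect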). The note with it: TRH receptor agonist cell assay; at 2 µM; stronger effect = higher value. Put shortly: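 Compounds are added by online pintool to dye-loaded TRHR cells while fluorescence is recorded every second. A rise in calcium signal during the agonist read marks activation; a later 10 nM TRH addition (EC20) serves the separate enhancer mode.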

The target of experiment [8] is Galactokinase (Homo sapiens) (UniProt P51570). Kind of experiment: qHTS Validation Assay for Inhibitors of Human Galactokinase (GALK) (AID 493189). Further: 0% is about no effect. The essentials:
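Inhibition was measured as remaining ATP, detected by luciferase luminescence after a 1 h room-temperature reaction. Final conditions: 5 nM GALK, 100 uM galactose, 35 uM ATP, pH 8.0 HEPES buffer.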

A short description of experiment [9]: Validation screen for small molecules that induce DNA re-replication in SW480 colon adenocarcinoma cells (AID 504364). Further: 0% is about no effect. The essentials: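 Image-based qHTS: compounds were incubated with SW480 cells for 48 hr, nuclei stained with Hoechst, and per-nucleus fluorescence intensity scanned to flag cells with excess DNA content.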
Experiment [10] in a line: Counterscreen for APE1 Inhibitors: Fluorescent Dye Displacement Validation Assay (AID 1707).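 Further: plate controls were ThO with dsDNA and no compound for no effect and ThO without dsDNA for full effect.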 Put shortly: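 Reaction mixture of 250 nM Thiazole Orange and 50 nM double-stranded abasic-site DNA was dispensed, compounds were pin-transferred, and fluorescence was read at endpoint (480 nm ex, 540 nm em). Reduced fluorescence indicated dye displacement by DNA binding.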
For orientation: The purpose of a counterscreen is to sort out artefacts and off-target activity.

The target of experiment [11] is Ferritin light chain (Equus caballus) (UniProt P02791). Kind of experiment: qHTS Validation Assay for Identification of Novel General Anesthetics (AID 2323). Further: series mostly up to about 77 µM; on the % scale 0 is the no-effect control and ±100 the full control effect. The essentials: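 Competitive displacement of the profluorescent anesthetic 1-AMA (50% saturated, PBS) from 10 uM apoferritin, 10 min, room temperature. Activity is normalized 380/535 nm fluorescence; concentration-response fitted with a four-parameter Hill equation.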

Experiment [12] concerns the target Transient receptor potential cation channel subfamily V member 1 (Homo sapiens) (UniProt Q8NER1). Kind of experiment: HTS Assay for Compounds that Act as Enhancers of the Vanilloid Receptor 1 (AID 488979). Further: 0% is about no effect. The essentials:
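TRPV1-expressing cells loaded with Fluo-8 calcium dye; compounds added and calcium influx read kinetically for 3 min (agonist phase), then capsaicin at EC20 added and read 2 min more for enhancement. Fluorescence ex 480/em 520 nm.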

For experiment [13], the target named is M-phase phosphoprotein 8 (Homo sapiens) (UniProt Q99549). Kind of experiment: qHTS Validation Assay for Inhibitors for MPP8 Chromodomain Interactions with Methylated Histone Tails (AID 488949). Further: nearly all actives have a fitted effect of over 55% in size. Further: potency means the concentration at half of the fitted maximal effect. The essentials: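 AlphaScreen proximity signal from streptavidin donor and Ni-chelate acceptor beads (10 ug/mL each) reported binding of MPP8 to trimethyl-K9 H3(1-18) peptide, both at 50 nM. The complex formed 30 min before a 30 min compound exposure at room temperature, in PBS pH 7.4.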
Sequence of M-phase phosphoprotein 8 (Homo sapiens) (Q99549 whole entry, looked up): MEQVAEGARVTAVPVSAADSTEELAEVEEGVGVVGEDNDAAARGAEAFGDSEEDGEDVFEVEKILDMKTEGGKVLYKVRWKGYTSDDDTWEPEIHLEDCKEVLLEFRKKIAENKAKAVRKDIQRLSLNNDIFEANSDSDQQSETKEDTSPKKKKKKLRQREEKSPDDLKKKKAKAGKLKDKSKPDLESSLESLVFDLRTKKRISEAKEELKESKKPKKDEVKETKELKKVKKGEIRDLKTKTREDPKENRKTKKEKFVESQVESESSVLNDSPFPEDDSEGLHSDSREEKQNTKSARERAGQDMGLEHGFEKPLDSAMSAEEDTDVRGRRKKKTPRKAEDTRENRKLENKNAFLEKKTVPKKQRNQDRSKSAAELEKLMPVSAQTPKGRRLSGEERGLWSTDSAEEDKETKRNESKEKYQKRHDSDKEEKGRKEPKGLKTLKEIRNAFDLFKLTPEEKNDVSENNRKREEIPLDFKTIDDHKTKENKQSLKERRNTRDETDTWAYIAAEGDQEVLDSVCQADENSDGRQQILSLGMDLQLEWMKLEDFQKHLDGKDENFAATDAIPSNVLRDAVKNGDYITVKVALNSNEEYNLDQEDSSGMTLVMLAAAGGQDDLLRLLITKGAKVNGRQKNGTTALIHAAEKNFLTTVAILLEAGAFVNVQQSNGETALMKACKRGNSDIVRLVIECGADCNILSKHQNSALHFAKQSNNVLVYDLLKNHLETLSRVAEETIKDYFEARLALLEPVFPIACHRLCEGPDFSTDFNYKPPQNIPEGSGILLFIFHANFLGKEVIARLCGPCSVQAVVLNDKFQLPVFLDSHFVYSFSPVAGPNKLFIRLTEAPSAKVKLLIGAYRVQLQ

Sequence of DNA repair nuclease/redox regulator APEX1 (Homo sapiens) (P27695 whole entry, looked up): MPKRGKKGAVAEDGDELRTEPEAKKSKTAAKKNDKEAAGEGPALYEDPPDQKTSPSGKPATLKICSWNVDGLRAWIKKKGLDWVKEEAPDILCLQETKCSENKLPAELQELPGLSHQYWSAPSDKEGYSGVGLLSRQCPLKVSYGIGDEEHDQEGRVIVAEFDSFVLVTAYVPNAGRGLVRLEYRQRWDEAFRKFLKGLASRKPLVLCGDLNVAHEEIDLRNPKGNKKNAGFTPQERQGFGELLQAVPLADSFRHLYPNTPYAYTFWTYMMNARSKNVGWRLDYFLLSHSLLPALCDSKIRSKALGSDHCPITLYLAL
Sequence of ATP-dependent DNA helicase Q1 (Homo sapiens) (P46063 whole entry, looked up): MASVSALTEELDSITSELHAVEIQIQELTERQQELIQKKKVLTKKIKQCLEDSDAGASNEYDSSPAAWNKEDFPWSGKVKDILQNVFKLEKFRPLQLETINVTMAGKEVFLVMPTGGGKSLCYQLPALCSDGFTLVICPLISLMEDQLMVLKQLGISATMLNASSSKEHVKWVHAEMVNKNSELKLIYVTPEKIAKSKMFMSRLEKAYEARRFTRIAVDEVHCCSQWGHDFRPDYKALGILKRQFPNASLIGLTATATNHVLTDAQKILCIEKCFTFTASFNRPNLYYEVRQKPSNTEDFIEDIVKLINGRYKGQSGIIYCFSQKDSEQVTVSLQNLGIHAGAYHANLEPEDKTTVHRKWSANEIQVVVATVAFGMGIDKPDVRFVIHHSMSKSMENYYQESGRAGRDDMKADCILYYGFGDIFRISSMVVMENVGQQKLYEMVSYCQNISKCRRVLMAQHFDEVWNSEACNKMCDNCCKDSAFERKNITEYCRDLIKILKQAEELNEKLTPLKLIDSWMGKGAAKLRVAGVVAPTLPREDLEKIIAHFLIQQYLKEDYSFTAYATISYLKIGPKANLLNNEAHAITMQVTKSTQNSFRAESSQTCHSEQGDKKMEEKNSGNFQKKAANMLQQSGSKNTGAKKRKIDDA
Sequence of Galactokinase (Homo sapiens) (P51570 whole entry, looked up): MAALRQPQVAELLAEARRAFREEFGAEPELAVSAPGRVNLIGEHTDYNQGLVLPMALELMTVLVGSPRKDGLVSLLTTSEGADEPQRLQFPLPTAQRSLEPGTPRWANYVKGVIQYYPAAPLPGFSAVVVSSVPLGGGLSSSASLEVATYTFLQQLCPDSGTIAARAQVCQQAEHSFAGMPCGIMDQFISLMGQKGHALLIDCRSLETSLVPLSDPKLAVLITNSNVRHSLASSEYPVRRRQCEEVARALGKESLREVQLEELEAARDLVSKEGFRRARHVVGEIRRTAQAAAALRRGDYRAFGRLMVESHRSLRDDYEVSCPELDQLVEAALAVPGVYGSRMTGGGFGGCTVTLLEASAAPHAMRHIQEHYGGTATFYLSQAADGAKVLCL
Sequence of Ferritin light chain (Equus caballus) (P02791 2-175 limits assumed): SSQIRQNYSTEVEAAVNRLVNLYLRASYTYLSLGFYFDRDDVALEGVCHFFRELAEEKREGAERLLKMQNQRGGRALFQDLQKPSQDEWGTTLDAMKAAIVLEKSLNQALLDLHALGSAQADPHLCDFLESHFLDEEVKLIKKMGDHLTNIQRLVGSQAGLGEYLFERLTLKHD
Sequence of Thyrotropin-releasing hormone receptor (Homo sapiens) (P34981 whole entry, looked up): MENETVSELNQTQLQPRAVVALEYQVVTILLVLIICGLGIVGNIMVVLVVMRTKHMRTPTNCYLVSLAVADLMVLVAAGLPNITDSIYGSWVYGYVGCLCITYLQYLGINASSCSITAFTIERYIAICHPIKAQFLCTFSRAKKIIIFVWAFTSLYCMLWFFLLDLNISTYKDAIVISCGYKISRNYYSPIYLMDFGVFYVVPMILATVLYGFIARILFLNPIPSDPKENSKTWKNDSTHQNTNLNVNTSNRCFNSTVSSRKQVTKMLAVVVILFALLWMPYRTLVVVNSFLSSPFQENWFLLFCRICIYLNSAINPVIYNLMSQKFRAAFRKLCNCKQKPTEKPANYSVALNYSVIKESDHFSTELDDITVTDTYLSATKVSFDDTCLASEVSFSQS
Sequence of Thyrotropin receptor (Homo sapiens) (P16473 whole entry, looked up): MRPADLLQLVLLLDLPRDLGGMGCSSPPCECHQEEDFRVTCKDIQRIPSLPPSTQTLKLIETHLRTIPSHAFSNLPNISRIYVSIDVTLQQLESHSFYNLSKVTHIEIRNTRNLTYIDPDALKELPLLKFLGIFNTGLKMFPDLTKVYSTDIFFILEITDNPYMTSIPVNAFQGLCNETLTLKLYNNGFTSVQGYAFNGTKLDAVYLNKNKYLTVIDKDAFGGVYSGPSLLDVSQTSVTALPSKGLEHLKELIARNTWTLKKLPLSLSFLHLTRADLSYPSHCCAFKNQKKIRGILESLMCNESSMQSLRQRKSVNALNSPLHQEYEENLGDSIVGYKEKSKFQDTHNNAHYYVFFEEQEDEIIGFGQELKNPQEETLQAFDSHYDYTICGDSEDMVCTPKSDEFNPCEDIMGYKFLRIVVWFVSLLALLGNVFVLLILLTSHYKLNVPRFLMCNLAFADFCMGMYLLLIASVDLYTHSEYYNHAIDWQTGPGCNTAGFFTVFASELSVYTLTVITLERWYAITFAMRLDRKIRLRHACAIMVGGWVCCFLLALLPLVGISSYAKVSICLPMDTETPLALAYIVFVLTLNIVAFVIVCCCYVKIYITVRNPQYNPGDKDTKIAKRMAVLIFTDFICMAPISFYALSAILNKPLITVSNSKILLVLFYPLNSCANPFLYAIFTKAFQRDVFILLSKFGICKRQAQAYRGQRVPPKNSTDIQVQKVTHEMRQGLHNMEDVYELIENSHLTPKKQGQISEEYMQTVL
Sequence of Transient receptor potential cation channel subfamily V member 1 (Homo sapiens) (Q8NER1 whole entry, looked up): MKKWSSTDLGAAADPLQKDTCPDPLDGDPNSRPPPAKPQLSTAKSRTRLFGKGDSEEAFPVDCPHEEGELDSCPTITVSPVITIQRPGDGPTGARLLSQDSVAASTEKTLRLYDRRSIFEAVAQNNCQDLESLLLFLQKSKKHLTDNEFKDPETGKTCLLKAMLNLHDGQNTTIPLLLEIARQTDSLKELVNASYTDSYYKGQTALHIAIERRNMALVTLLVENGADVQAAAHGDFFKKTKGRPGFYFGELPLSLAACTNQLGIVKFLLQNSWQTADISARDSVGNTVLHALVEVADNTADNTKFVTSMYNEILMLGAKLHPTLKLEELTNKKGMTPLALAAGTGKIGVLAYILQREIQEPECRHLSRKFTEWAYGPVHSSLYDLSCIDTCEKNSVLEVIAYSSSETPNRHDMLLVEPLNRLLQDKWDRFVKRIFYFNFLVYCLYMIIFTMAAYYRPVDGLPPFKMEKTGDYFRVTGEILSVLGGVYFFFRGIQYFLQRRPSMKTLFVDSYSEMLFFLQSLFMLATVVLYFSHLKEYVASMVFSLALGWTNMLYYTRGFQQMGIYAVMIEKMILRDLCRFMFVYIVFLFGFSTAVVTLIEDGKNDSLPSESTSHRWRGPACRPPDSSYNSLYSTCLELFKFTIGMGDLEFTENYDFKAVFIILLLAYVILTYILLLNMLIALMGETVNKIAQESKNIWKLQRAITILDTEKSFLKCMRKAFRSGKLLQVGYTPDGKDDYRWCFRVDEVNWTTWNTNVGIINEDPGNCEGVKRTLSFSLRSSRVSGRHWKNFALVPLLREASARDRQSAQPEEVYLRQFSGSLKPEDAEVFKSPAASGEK

`C[C@]12C=CC(=O)C=C1CCC1C2=CC[C@]2(C)[C@@H](C(=O)CN3CCN(c4cc(N5CCCC5)nc(N5CCCC5)n4)CC3)CC[C@@H]12` (stereo partly drawn): the compound was called inactive in experiment [1], in [6], in experiment [8] and in experiment [9]. Also, the Potency result in experiment [2] and in experiment [3] was “inactive” in each case. In addition, the Potency in experiment [4] and in experiment [5] was 13.1 µM (active) each time. In addition, the activation in [7] was 1.5%.

On to `CC(=O)NCCc1ccc(O)c(O)c1`, for which the compound was classed as inactive in experiment [1], in experiment [11], in experiment [12], in experiment [6], in experiment [8] and in [9]. In addition, the Potency result in experiment [2], in [10], in experiment [3], in experiment [4] and in experiment [5] was “inactive” throughout. The activation in experiment [7] is 0.75%.

Regarding `NCCCCNS(=O)(=O)c1cccc2c(Cl)cccc12`, the call in experiment [1], in experiment [11], in experiment [6] and in experiment [8] was inactive. The Potency result in experiment [2], in [10], in experiment [3] and in [13] was “inactive” throughout. The Potency in [5] is 14.7 µM (active). In addition, the activation in experiment [7] is 0.5%.

In the case of `CC(C)(C)[C@]1(O)CCN2CC3c4ccccc4CCc4cccc(c43)[C@@H]2C1` (stereo partly drawn), the result in experiment [1], in experiment [6], in [8] and in experiment [9] was inactive. Further, the Potency entry in experiment [2], in experiment [10], in experiment [3] and in experiment [13] was “inactive” in each case.

Turning to `CSc1nc(N)c2ncn([C@@H]3O[C@H](COP(=O)(O)OP(=O)(O)OP(=O)(O)O)[C@H](O)[C@H]3O)c2n1`, the result in [1], in experiment [11], in [12], in experiment [6], in experiment [8] and in experiment [9] was inactive. The Potency result in [2], in experiment [10], in experiment [3], in experiment [4], in experiment [5] and in experiment [13] was “inactive” in each case. Besides, the activation in experiment [7] is 24.8%.

With `CNCC[C@@H](Oc1ccc(C(F)(F)F)cc1)c1ccccc1`, the compound was called inactive in experiment [1], in experiment [6], in experiment [8] and in experiment [9]. The Potency entry in experiment [10], in experiment [3] and in experiment [13] was “inactive” in each case. The activation in [7] is 18.7%.

For the compound `OC[C@H]1O[C@@H](n2cnc3c(NC4CCCC4)ncnc32)[C@H](O)[C@H]1O`, the outcome in experiment [1], in experiment [11], in experiment [12], in [6], in experiment [8] and in [9] was inactive. For the same compound, the Potency result in experiment [2], in experiment [10], in experiment [3], in [4], in experiment [5] and in [13] was “inactive” throughout. In addition, the activation in experiment [7] was -0.438%.

With `CCSC(N)=Nc1ccc(C(F)(F)F)cc1`, the outcome in experiment [1], in experiment [12], in experiment [6], in experiment [8] and in experiment [9] was inactive. Moreover, the Potency entry in [2], in [10], in experiment [3], in experiment [4], in experiment [5] and in experiment [13] was “inactive” throughout. For the same compound, the activation in [7] is -5.5%.

`COC(=O)c1c(-c2cc(OC)c(OC)c(OC)c2)c2ccc(OCc3ccccn3)cc2c(=O)n1-c1ccc(N)cc1`: the compound was classed as inactive in experiment [1], in experiment [11], in experiment [12], in [6], in experiment [8] and in experiment [9]. Also, the Potency result in [2], in experiment [10] and in experiment [3] was “inactive” each time. The Potency in experiment [4] was 7.38 µM (active); in [5], 9.28 µM (active); in experiment [13] it was 28.2 µM (active). Further, in [7], the activation was -4%.

`CCCC(=O)NCCc1c2n(c3ccc(OC)cc13)Cc1ccccc1-2`: the compound was classed as inactive in [1], in experiment [11], in experiment [12], in [6], in experiment [8] and in [9]. The Potency entry in [10], in experiment [3], in experiment [4] and in experiment [13] was “inactive” each time. In [7], the activation was -7.06%.

`CCCCC#Cc1nc(N)c2ncn([C@@H]3O[C@H](C(=O)NCC)[C@@H](O)[C@H]3O)c2n1`: the call in experiment [1], in experiment [11], in experiment [12], in [6], in experiment [8] and in experiment [9] was inactive. Also, the Potency result in experiment [2], in experiment [10], in experiment [3] and in experiment [13] was “inactive” each time. In addition, the Potency in [4] is 13.1 µM (active). For the same compound, in experiment [7], the activation is -0.438%.

For the compound `O=[N+]([O-])c1ccc(CSc2ncnc3c2ncn3[C@@H]2O[C@H](CO)[C@H](O)[C@H]2O)cc1`, the compound was classed as inactive in experiment [1], in experiment [12], in experiment [6], in experiment [8] and in experiment [9]. Moreover, the Potency result in experiment [2], in [10], in [3], in experiment [4], in experiment [5] and in [13] was “inactive” in each case. Further, the activation in [7] was 0.688%.
